Among the test systems are NCI-H23 lung; NCI-H226 lung; NCI-H322M lung; HOP-62 NSCLC; NCI-H460 lung; HOP-92 NSCLC; NCI-H522 lung; A549/ATCC NSCLC; 786-0 renal; COLO 205 colon.
Common to all, as to assay: NCI-60 one-dose screen, 48 h (100 = growth as untreated, 0 = no growth, -100 = all killed)
Holding throughout (conditions): 10 µM unless noted

This is part of a sample that, as a whole, favours compounds with a hit. Of some 83,000 tested, about 20% had one in any assay.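 In brief: 96-well plates, 48 h treatment, single concentration, percent growth endpoint.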 Values without a mark were called inactive. Active and inactive are the calls of the source. How the source made its calls: active means growth percent below 10; inactive means the rest.

Here are results for 13 molecules from PubChem BioAssay (NCI).

As for `O=c1oc2c(cnc3ccccc32)cc1-c1ccsc1`, the growth was 99.8% with NCI-H23 lung; 97.8% in the assay on NCI-H226 lung; 110% with NCI-H322M lung; 92.3% in the assay with HOP-62 NSCLC; 99.9% in the assay on NCI-H460 lung; 82.4% with HOP-92 NSCLC. The growth was 97.4% in the assay with NCI-H522 lung, 105% with A549/ATCC NSCLC, 97.1% in the assay on 786-0 renal and 112% in the assay with COLO 205 colon.
Consider `Cc1cc(Cl)ccc1NC(=O)c1cc2ccccc2cc1O`, for which the growth is 7.5% (active) in the assay on NCI-H23 lung; 33.5% in the assay on NCI-H226 lung; -1.74% (active) in the assay on NCI-H322M lung; 33.9% in the assay with HOP-62 NSCLC; 2.76% (active) in the assay on NCI-H460 lung; -12.1% (active) with HOP-92 NSCLC. In addition, the growth with NCI-H522 lung was -8.43% (active); in the assay on A549/ATCC NSCLC it was 20.8%; in the assay on 786-0 renal, 28.4%; in the assay on COLO 205 colon it was 99.8%.
As to `O=[N+]([O-])c1ccc(N/N=C(/C(=N/Nc2ccc([N+](=O)[O-])cc2)c2ccccc2)c2ccccc2)cc1`, the growth in the assay with NCI-H23 lung is 82.5%; with NCI-H226 lung, 97.5%; in the assay with NCI-H322M lung, 81.1%; with HOP-62 NSCLC it was 76.6%; in the assay on NCI-H460 lung it was 46.2%; with HOP-92 NSCLC, 107%. Moreover, the growth is 50.8% in the assay on NCI-H522 lung, 90.9% in the assay with A549/ATCC NSCLC, 103% in the assay with 786-0 renal and 87.3% with COLO 205 colon.
On to `Cc1ccc(/C=N/Nc2nc(Nc3ccccc3)nc(-n3nc(C)cc3C)n2)cc1`, for which the growth in the assay with NCI-H23 lung is 54.8%; in the assay with NCI-H226 lung, 46.9%; with NCI-H322M lung, 27%; in the assay with HOP-62 NSCLC, 73.3%; in the assay on NCI-H460 lung, 6.72% (active); in the assay on HOP-92 NSCLC, 60.7%. Besides, the growth in the assay with NCI-H522 lung was 15.7%; with A549/ATCC NSCLC, 26.2%; in the assay with 786-0 renal, 44.4%; in the assay with COLO 205 colon, 30.6%.
Take `CC[C@]12C=CCN3CC[C@@]4(c5cc(NC(=O)CCC(=O)OCc6cn(Cc7ccc(F)cc7)nn6)c(OC)cc5N(C)[C@H]4[C@@](O)(C(=O)OC)[C@@H]1OC(C)=O)[C@@H]32`: the growth is 97.2% in the assay with NCI-H23 lung; 95.2% in the assay with NCI-H226 lung; 94.3% in the assay with NCI-H322M lung; 100% with HOP-62 NSCLC; 106% with NCI-H460 lung; 92.5% in the assay with HOP-92 NSCLC. The growth with NCI-H522 lung is 98.5%; with A549/ATCC NSCLC it was 96.5%; with 786-0 renal, 96.4%; in the assay on COLO 205 colon it was 107%.
Turning to `C/C(=N/O)c1ccc(F)cc1`, the growth in the assay on NCI-H23 lung is 84%; with NCI-H226 lung, 91.5%; with NCI-H322M lung it was 111%; with HOP-62 NSCLC it was 92.8%; in the assay on NCI-H460 lung, 36.6%; in the assay on HOP-92 NSCLC it was 109%. Moreover, the growth with NCI-H522 lung was 55.4%; in the assay with A549/ATCC NSCLC it was 103%; with 786-0 renal it was 107%; with COLO 205 colon, 90.6%.
Regarding `N#Cc1cccc(F)c1`, the growth is 106% in the assay on NCI-H23 lung; 109% with NCI-H226 lung; 115% in the assay with NCI-H322M lung; 110% in the assay with HOP-62 NSCLC; 118% in the assay with NCI-H460 lung; 113% with HOP-92 NSCLC. Further, the growth with NCI-H522 lung is 102%; in the assay with A549/ATCC NSCLC, 109%; in the assay on 786-0 renal it was 101%; with COLO 205 colon, 114%.
Take `COc1ccc2[nH]cc(C(c3cc(F)cc(F)c3)c3c[nH]c4ccc(OC)cc34)c2c1`: the growth in the assay with NCI-H23 lung was 67.2%; in the assay with NCI-H226 lung, 97.4%; in the assay with NCI-H322M lung, 70.3%; in the assay on HOP-62 NSCLC it was 93.4%; with NCI-H460 lung it was 64.4%; with HOP-92 NSCLC, 54.3%. Further, the growth in the assay with NCI-H522 lung is 69.3%; with A549/ATCC NSCLC, 69.4%; in the assay on 786-0 renal, 92.4%; in the assay with COLO 205 colon, 78.1%.
Take `CN(C)C1CCN(Cc2ccc(NC(=O)c3cncc(C#Cc4cnc(N)c5ncccc45)c3)cc2C(F)(F)F)CC1`: the growth was 84.7% in the assay on NCI-H23 lung; 90% in the assay on NCI-H226 lung; 112% in the assay with NCI-H322M lung; 75.5% in the assay with HOP-62 NSCLC; 0.477% (active) in the assay with NCI-H460 lung; 66.4% with HOP-92 NSCLC. Also, the growth is 84.9% in the assay with NCI-H522 lung, 72.2% in the assay with A549/ATCC NSCLC, -78.9% (active) in the assay with 786-0 renal and 69.6% in the assay on COLO 205 colon.
With `C=C1C(=O)O[C@H]2[C@H]1CC/C(COC(=O)CSCCSCC(=O)OC/C1=C/CC[C@@]3(C)O[C@H]3[C@H]3OC(=O)C(=C)[C@@H]3CC1)=C\CC[C@@]1(C)O[C@@H]21`, the growth was 40.6% with NCI-H23 lung; 8.95% (active) in the assay with NCI-H226 lung; 77.2% with NCI-H322M lung; 81.2% with HOP-62 NSCLC; 22.1% in the assay with NCI-H460 lung; -0.141% (active) in the assay on HOP-92 NSCLC. For the same molecule, the growth was -76.2% (active) with NCI-H522 lung, 69.5% in the assay with A549/ATCC NSCLC, -24.2% (active) in the assay with 786-0 renal and -37.7% (active) in the assay on COLO 205 colon.
In the case of `C=CCc1c2c(c(OC)c3ccoc13)C(=O)/C(=C/c1ccccc1OC)O2`, the growth was 19.7% with NCI-H23 lung; 72.8% with NCI-H226 lung; 65.9% in the assay with NCI-H322M lung; 80% with HOP-62 NSCLC; 31.3% with NCI-H460 lung; 58.8% in the assay on HOP-92 NSCLC. In addition, the growth was 48.5% in the assay on NCI-H522 lung, 60.2% with A549/ATCC NSCLC, 94.1% in the assay on 786-0 renal and 104% with COLO 205 colon.
Regarding `CCOC(=O)CSc1ncnc2c1c(-c1ccccc1)c(-c1ccccc1)n2-c1ccc(C)cc1`, the growth in the assay with NCI-H23 lung is 75%; in the assay with NCI-H226 lung it was 77.8%; with NCI-H322M lung, 94.4%; in the assay on HOP-62 NSCLC, 64.8%; with NCI-H460 lung, 76.6%; in the assay with HOP-92 NSCLC, 49.4%. In addition, the growth with NCI-H522 lung was 47.3%; with A549/ATCC NSCLC, 72.5%; in the assay on 786-0 renal it was 80.9%; with COLO 205 colon, 63.7%.
For the molecule `C#COc1cccc(Nc2ncnc3ncc(NC(=O)CCl)cc23)c1`, the growth in the assay on NCI-H23 lung is 32.9% [6.25 µM]; in the assay with NCI-H226 lung, 43.8% [6.25 µM]; in the assay with NCI-H322M lung, 59.4% [6.25 µM]; in the assay on HOP-62 NSCLC, -2.06% [6.25 µM] (active); in the assay with NCI-H460 lung, -5.59% [6.25 µM] (active); in the assay with HOP-92 NSCLC, 59.5% [6.25 µM]. In addition, the growth is -79.2% [6.25 µM] (active) in the assay on NCI-H522 lung, 23% [6.25 µM] with A549/ATCC NSCLC, -69.6% [6.25 µM] (active) in the assay with 786-0 renal and -46.9% [6.25 µM] (active) in the assay with COLO 205 colon.
